Rows were chosen to be rich in hits. Some 1.4% of all compounds tested hit in one or more screens of this group.
Vaccinia Venus: inhibitors of vaccinia virus (Venus reporter) | Vaccinia virus Venus reporter expression, fluorescence | Potency, µM (titrated, usually from 36.5 µM), for the others: at the top dose activity change, negative = inhibition, usual class: inhibitors | 330,000 tested, 0.46% active | AID 720580; calls by dose curve; tested in A549 cells; note: % is set by controls: 0 for no effect and ±100 for the full control effect; nearly all actives have a fitted effect of over 30% in size
Vaccinia mCherry: inhibitors of vaccinia virus infection (mCherry reporter signal); Vaccinia virus mCherry reporter infection, fluorescence; 310,000 tested, 0.63% active; Potency, µM (doses to about 36.5 µM), without a hit: top-dose activity change, negative = inhibition, actives largely listed as inhibitors; calls by dose curve; tested in A549 cells; note: % is set by controls: 0 for no effect and ±100 for the full control effect; nearly all actives have a fitted effect of over 35% in size
AmpC detergent: inhibitors of E. coli AmpC beta-lactamase with detergent; P00811; AmpC hydrolysis of nitrocefin, absorbance 480 nm, 0.01% Triton; Potency, µM (titrated, usually from 114 µM), for the others: top-dose activity change, negative = inhibition, most hits filed as inhibitors; 370,000 tested, 0.041% active;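 note: 0% = no-compound wells and -100% = no-enzyme wells; nearly all actives have a fitted effect of over 25% in size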
Target sequence (P00811 whole entry, looked up): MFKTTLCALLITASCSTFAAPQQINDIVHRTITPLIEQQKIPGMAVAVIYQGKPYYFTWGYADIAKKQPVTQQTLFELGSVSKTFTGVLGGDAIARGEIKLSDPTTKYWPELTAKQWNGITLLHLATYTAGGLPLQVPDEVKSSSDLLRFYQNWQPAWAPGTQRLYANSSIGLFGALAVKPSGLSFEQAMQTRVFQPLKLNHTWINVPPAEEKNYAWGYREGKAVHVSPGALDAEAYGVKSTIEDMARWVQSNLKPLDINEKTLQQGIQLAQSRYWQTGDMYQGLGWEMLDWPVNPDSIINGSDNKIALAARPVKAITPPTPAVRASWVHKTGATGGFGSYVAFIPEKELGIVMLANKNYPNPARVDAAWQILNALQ
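20 mM phosphate pH 7.0 + 0.01% (detergent screen) or 0.0001% Triton X-100; 5.3 nM AmpC reagent; cpd preinc 15 min RT; nitrocefin (800 uM stock) to start; A480 q20 s × 4 min; Activity was normalised to no-enzyme and no-compound control wells.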
SARS PLpro yeast: inhibitors of SARS-CoV papain-like protease in yeast | 330,000 tested, 0.19% active | AID 485353 | S. cerevisiae expressing SARS-CoV PLpro, growth rescue | Potency, µM (top dose mostly 32.9 µM), inactives show at the top dose activity, positive = growth rescue, most hits filed as activators; calls by dose curve; note: 0% is about no effect; nearly all actives have a fitted effect of over 55% in size
AMA1-RON2 inh: disrupts binding of P. falciparum AMA1 to RON2 | AlphaScreen AMA1-biotinylated RON2 peptide binding | Potency, µM (titrated, usually from 58.2 µM), without a hit: top-dose activity change, negative = inhibition, most hits filed as inhibitors | 360,000 tested, 0.2% active | AID 720542;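 note: 0% = vehicle wells and -100% = peptide control; nearly all actives have a fitted effect of over 45% in size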
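AMA1 (3D7) with his tag at 25 nM final met compounds first, then biotinylated RON2 peptide at 25 nM; detection used donor plus acceptor beads, 10 µg/mL apiece, read by AlphaScreen after 30 min at room temperature.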
AmpC no deterg: blocks E. coli AmpC beta-lactamase in detergent-free assay; AmpC nitrocefin hydrolysis, absorbance 480 nm, 0.0001% Triton; AID 485341; Potency, µM (highest dose often 57.1 µM), inactives show at the highest dose activity change, negative = inhibition, hits mostly inhibitors; P00811; 330,000 tested, 0.52% active;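 note: plate controls were no compound for no effect and no enzyme for full effect; nearly all actives have a fitted effect of over 20% in size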
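20 mM phosphate pH 7.0 + 0.01% (detergent screen) or 0.0001% Triton X-100; 5.3 nM AmpC reagent; cpd preinc 15 min RT; nitrocefin (800 uM stock) to start; A480 q20 s × 4 min; Activity was normalised to no-enzyme and no-compound control wells.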
* hit, by the source's call; i = inactive; ? = inconclusive; . = no result shown; ! = not confirmed by another sample; [ ] = another dose, or the depositor's remark. Unless noted, calls come from the whole dose curve; as a rule, active = well fitted curve in the direction sought with a large enough effect; inconclusive = small, poorly fitted or top-dose-only effect, or another doubt; inactive = no such curve, though single readings can be large; an effect the other way counts as inactive or inconclusive. Potency is the fitted concentration of half-maximal effect.

SMILES | Vaccinia Venus | Vaccinia mCherry | AmpC detergent | SARS PLpro yeast | AMA1-RON2 inh | AmpC no deterg
CCOC(=O)CC(=O)CSc1nc2sc(C)cc2c(=O)n1Cc1ccco1 | -12.4% | i | -1.4% | 3.9% | 19.1% | -38.8%
Cc1cccc(C)c1NC(=O)CCCSc1nnc(-c2ccc(Cl)cc2)n1-c1ccccc1 | ? | 12.6µM* | ? | -11.8% | 0.2% | 8.8%
CCCOc1ccc(CNC(=O)Cn2c(=O)oc3ccccc32)cc1 | -1.4% | -5.7% | 15.1% | 6.9% | -4.8% | 7.94µM*
CCCNS(=O)(=O)c1cc(-c2nnc3c4ccccc4c(C)nn23)ccc1OC | -9.1% | -10.5% | 18.0% | . | . | .
O=C(NCCc1nc2ccccc2n1CCOc1cccc2ccccc12)C1CCCCC1 | -25.8% | -14.2% | . | . | . | .
Cc1ccc(CNc2ncnc3sc(C(=O)N4CCCC(C(N)=O)C4)c(C)c23)o1 (stereo not drawn) | 4.0% | -3.9% | . | . | . | .
CCOC(=O)CSc1nc2cc(OC)c(OC)cc2cc1C#N | 9.2% | 35.6% | . | . | . | .
O=C(/C=C/c1ccc(F)cc1)NNC(=O)CCN1CCN(Cc2ccccc2)CC1 | ? | 11.2µM* | 5.7% | 2.9% | 43.3% | -0.7%
O=C(O)C[C@@H]1C(=O)O[C@@H]2C(COC(=O)c3cc(O)c(O)c(O)c3)O[C@@H](OC(=O)c3cc(O)c(O)c(O)c3)[C@@H](OC(=O)c3cc(O)c(O)c4c3[C@H]1[C@H](O)C(=O)O4)[C@H]2OC(=O)c1cc(O)c(O)c(O)c1 (stereo partly drawn) | . | . | -3.2% | 1.41µM* | . | -47.1%
FC(F)(F)c1ccc(/C=N/N2CCN(Cc3ccccc3)CC2)cc1 | -9.5% | -15.5% | ? | -12.3% | 20µM* | -1.8%
CCOC(=O)N1CCC(c2cc(=O)n3[nH]cc(C(=O)OC)c3n2)CC1 | -7.1% | i | ? | 5.1% | 7.2% | 7.94µM*
CCOC(=O)c1ccc(N2CN(CC)CNC2=S)cc1 | -18.6% | i | -1.3% | 10µM* | 16.7% | -10.7%
Cc1ccc(NC(=O)c2ccc(NC(=O)N3CCSc4ncccc43)cc2)cc1Cl | -26.3% | -2.7% | -5.7% | . | . | .
C=CCN1C(=O)CS/C1=C(\C#N)S(=O)(=O)c1ccc(C)cc1 | 157.1% | . | -12.1% | 12.9% | -7.5% | 14.1µM*
CC1=C(C(=O)OCc2ccc3nsnc3c2)N2C(=O)[C@@H](NC(=O)OCc3ccc4nsnc4c3)[C@H]2SC1 | -4.0% | i | . | . | . | .
N=C(N)SCc1cn(-c2ccccc2)nc1-c1ccc(Br)cc1 | ? | 11.2µM* | 0.1% | -0.2% | -11.0% | -31.6%
O=C(CSc1ccc2ccccc2c1Br)Nc1cccc(S(=O)(=O)NC2=NCCCCC2)c1 | 10µM* | ? | -10.0% | -1.1% | -13.7% | 7.08µM*
O=C(c1cccc(F)c1)N(Cc1cc2cc3c(cc2nc1N1CCOCC1)CCC3)CC1CCCO1 (stereo not drawn) | -3.5% | i | . | . | . | .
O=C(Nc1cccc(NC(=O)c2ccc([N+](=O)[O-])o2)c1)c1ccco1 | ? | 12.6µM* | -0.6% | -57.1% | 7.5% | -18.1%
CC(C)(C)OC(=O)NS(=O)(=O)NOCc1ccccc1 | 0.9% | -11.7% | . | . | . | .
CC1CC(C)CN(c2ccc(C(=O)NCc3ccc4c(c3)OCO4)cc2[N+](=O)[O-])C1 (stereo not drawn) | -2.7% | -7.7% | -3.6% | 11.5% | ? | 3.16µM*
CCC1=NN2C(=N)/C(=C\c3cccn3-c3ccc(Cl)cc3)C(=O)N=C2S1 | 8.5% | -0.6% | ? | -4.1% | 11.6% | 0.891µM*
O=C(N1CCOCC1)n1nnc2ccccc21 | . | . | 44.7µM* | -9.9% | -10.3% | 12.6µM*
Cc1nc([N+](=O)[O-])cn1CC(=O)c1ccc2c(c1)OCCO2 | -14.0% | -0.2% | . | . | . | .
CCCCNC(=O)COC(=O)c1c2c(nc3ccccc13)CCC2 | -4.3% | -4.5% | -7.3% | -0.8% | -23.5% | -34.6%
SMILES | Vaccinia Venus | Vaccinia mCherry | AmpC detergent | SARS PLpro yeast | AMA1-RON2 inh | AmpC no deterg
O=C(OC[C@H]1O[C@@H](OC(=O)c2cc(O)c(O)c(OC(=O)c3cc(O)c(O)c(O)c3)c2)[C@H](OC(=O)c2cc(O)c(O)c(OC(=O)c3cc(O)c(O)c(O)c3)c2)[C@@H](OC(=O)c2cc(O)c(O)c(OC(=O)c3cc(O)c(O)c(O)c3)c2)[C@@H]1OC(=O)c1cc(O)c(O)c(OC(=O)c2cc(O)c(O)c(O)c2)c1)c1cc(O)c(O)c(OC(=O)c2cc(O)c(O)c(O)c2)c1 | 10µM* | 5.62µM* | ? | 4.5% | . | ?
COC(=O)c1cc(CNC(=O)c2cccc(N(C)C)c2)cc(NC(=O)c2ccccc2Cl)c1 | -19.0% | -12.4% | . | . | . | .
COCCN1CCN(C(=O)c2cnn(-c3ncc4c(n3)-c3ccc(OC)cc3CC4)c2C2CC2)CC1 | -12.3% | -20.5% | . | . | . | .
O=C([C@@H]1CC=C[C@@H]2CCN(C3CC3)C(=O)[C@@H]21)N1CCOCC1 | -8.1% | -13.4% | . | . | . | .
NC(=NCCCCCCN=C(N)/N=C(\N)Nc1ccc(Cl)cc1)/N=C(\N)Nc1ccc(Cl)cc1 | 10µM*! | ? | ? | -37.0% | 25.4% | 17.3%
COC(=O)C[C@]1(C(=O)OC)CN(C#N)N(c2ccc(Cl)cc2)C12c1ccccc1-c1ccccc12 | ? | 11.2µM* | ? | -20.5% | -1.5% | 107.9%
Cc1c(NC(=O)COc2ccccc2Cl)c(=O)n(-c2ccccc2)n1C | . | . | ? | -14.4% | -5.6% | -9.5%
COc1ccc(CN2C[C@H]3CCCN3c3cc(Br)ccc3S2(=O)=O)cc1 | -25.3% | ? | . | -0.4% | 1.6% | 20µM*
CC(=O)NC(c1ccc(C(C)C)cc1)c1ccc2cccnc2c1O (stereo not drawn) | ? | ? | -9.3% | -20.5% | 58.5% | 75.7%
N/C(=N\OC(=O)c1ccc([N+](=O)[O-])cc1Cl)c1ccccn1 | ? | 2.82µM* | -13.7% | -4.7% | 66.5% | -6.7%
CCc1ccc(OCC(=O)N(Cc2ccc(OC)cc2)C2CCS(=O)(=O)C2)cc1 (stereo not drawn) | -10.2% | -5.3% | 2.1% | . | . | .
CCn1c2ccccc2c2cc(NC(=O)COC(=O)c3cc(S(N)(=O)=O)c(Cl)cc3Cl)ccc21 | ? | 11.2µM* | 0.5% | 0.9% | 10.3% | ?
O=C1C(NS(=O)(=O)c2cccs2)=C(N2CCN(Cc3ccccc3)CC2)C(=O)c2ccccc21 | . | . | -4.0% | 0.9% | 28.2µM* | -25.5%
O=S(=O)(c1cccc(C(F)(F)F)c1)N1CCN(c2nc(-c3ccccc3)nc3ccccc23)CC1 | -13.9% | -9.2% | . | . | . | .
CC1(C)C2CC=C(/C=N/NC(=O)c3ccccc3O)C1C2 (stereo not drawn) | -22.6% | ? | -9.6% | 12.2% | ? | 11.2µM*
Cc1cccc(S(=O)(=O)NC(=O)C2(C)CCN2C(=O)Cc2cc(F)ccc2F)c1 (stereo not drawn) | -16.7% | i | . | . | 39.8µM* | .
Nc1ncnc2c1c(I)cn2C1OC(CO)C(O)C1O (stereo not drawn) | ? | 15.8µM*! | . | . | . | .
NC(=O)Nc1ccc(/C=C2\C=Cc3ccccc32)cc1 | -28.7% | -19.9% | . | . | . | .
CCOc1ccc(/C=N/Nc2cc(N3CCOCC3)ncn2)c(O)c1 | ? | ? | . | . | 57.1% | .
NCCCN(Cc1ccc(Cl)c(Cl)c1)c1ccc(Br)cn1 | ? | -3.5% | . | . | . | .

Screens: PubChem BioAssay, National Center for Advancing Translational Sciences (NCATS)
